Test [1] is described as follows: qHTS drug screen for cell cycle checkpoint inhibitors in PARPi-resistant BRCA-mutant ovarian cancer cell lines. (AID 1963452). The note with it: PEO1/OlaR viability, CellTiter-Glo luminescence, 96 h, stronger effect = lower value. In outline: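 PEO1, PEO4 and PEO1/OlaR ovarian cancer cells, 600 per well, exposed 96 h at 37C to a dilution series. Viability read by CellTiter-Glo luminescence, normalized to DMSO and empty wells; activity summarized as Z-AUC.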

The nature of test [2]: qHTS for identification of novel therapeutic agents for treatment of microphthalmiaassociated transcription factor (MiT) renal cell carcinoma (RCC) (AID 1963991). Further: potency means the concentration at half of the fitted maximal effect. The note with it: CellTiter-Glo, 48 h; for z-score: stronger effect = lower value. In outline: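 Curves over 11 concentrations were fitted to CellTiter-Glo luminescence, scaled between empty wells (0%) and DMSO (100%) viability. Cells were UOK109, UOK124 and UOK145 TFE3-fusion RCC lines at 500/well, exposed 48 hours at 37 C.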

Another test has as its system 7G8. As to the kind of experiment: qHTS profiling for inhibitors of Plasmodium falciparum proliferation (AID 504749; active means well fitted inhibition curve with a large enough effect; further: nearly all actives have a fitted effect of over 60% in size; further: potency means the concentration at half of the fitted maximal effect). The following applies: P. falciparum in erythrocytes, SYBR Green DNA, 72 h; series mostly up to 28.7 µM. In a few lines:
(§1)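 Parasite proliferation within erythrocytes, 72 h exposure. Endpoint: SYBR Green I fluorescence after overnight lysis at room temperature. Controls: 0.29 uM artemisinin, DMSO.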

Another test relates to ATS189. Described as above. The following applies: P. falciparum in erythrocytes, SYBR Green DNA, 72 h; series mostly up to 28.7 µM. In outline: as §1
For a further test, the system named is ATS95. The description is as above. The following applies: P. falciparum in erythrocytes, SYBR Green DNA, 72 h; series mostly up to 28.7 µM. In outline:
as §1

A further test concerns CP191. The test is described as above. The note with it: P. falciparum in erythrocytes, SYBR Green DNA, 72 h; series mostly up to 28.7 µM. In a few lines: as §1
The next test deals with CP192. The description is as above. The note with it: P. falciparum in erythrocytes, SYBR Green DNA, 72 h; series mostly up to 28.7 µM. In a few lines:
as §1

A further test concerns CP201. The test is described as above. The note with it: P. falciparum in erythrocytes, SYBR Green DNA, 72 h; series mostly up to 28.7 µM. In a few lines:
as §1

The subject of the next test is CP215. The test is described as above. The note with it: P. falciparum in erythrocytes, SYBR Green DNA, 72 h; series mostly up to 28.7 µM. In a few lines: as §1
The next test deals with CP238. Described as above. The following applies: P. falciparum in erythrocytes, SYBR Green DNA, 72 h; series mostly up to 28.7 µM. In a few lines: as §1
Where [3] appears, read: measured here: PEO1 parental Z-AUC.
Setting [4] is: TFE3-RCC UOK109 viability, measured here: UOK109 Z-AUC.
[5] abbreviates: TFE3-RCC viability, measured here: UOK124 Z-AUC.
[6] abbreviates: TFE3-RCC viability, measured here: UOK145 Z-AUC.

Records with an inconclusive call do not appear. Calls of active or inactive are those of the source. Unless noted, the call rests on the fitted dose curve.

As to `O=C(Oc1ccc([N+](=O)[O-])cc1)N1CCC(C(O)(c2ccc3c(c2)OCO3)c2ccc3c(c2)OCO3)CC1`, the Z-AUC in test [1] was 0.0942 (inactive); in test [1] (setting [3]), 0.266; in test [1] (measured here: PEO4 Z-AUC), 0.407.

Take `CC(=O)Nc1ccc(OC[C@](C)(O)C(=O)Nc2ccc([N+](=O)[O-])c(C(F)(F)F)c2)cc1`: the values for the Z-AUC in test [1], in [1] (setting [3]) and in [1] (measured here: PEO4 Z-AUC) were -0.618 (inactive), -0.737 and -0.359, respectively.

On to `CCN1CCN(C(=O)Cc2ccc(Nc3ncc(F)c(Nc4ccc(C(=O)Nc5ccccc5Cl)cc4)n3)cc2)CC1`, for which the Z-AUC in test [1] is 0.278 (inactive); in [1] (setting [3]), -0.415; in test [1] (measured here: PEO4 Z-AUC), -1.09.

Turning to `CC(C)(O)C(=O)Nc1ccc([N+](=O)[O-])c(C(F)(F)F)c1`, the Z-AUC in test [1] was 1.27 (inactive); in test [1] (setting [3]) it was 0.567; in test [1] (measured here: PEO4 Z-AUC), 0.85.

For `CCNC(=O)CC1N=C(c2ccc(Cl)cc2)c2cc(OC)ccc2-n2c(C)nnc21` (stereo not drawn), the Z-AUC was 0.242 (inactive) in test [1], 0.653 in test [1] (setting [3]) and 0.806 in test [1] (measured here: PEO4 Z-AUC).

For `CN[C@@H]1Cc2cccc3[nH]c(=O)n(c23)C1`, the Z-AUC was 1.45 (inactive) in test [1], 1.4 in test [1] (setting [3]) and 1.34 in test [1] (measured here: PEO4 Z-AUC).

With `CC(C)[C@]12O[C@H]1[C@@H]1O[C@]13[C@]1(O[C@H]1C[C@H]1C4=C(CC[C@@]13C)C(=O)OC4)[C@@H]2O`, the Z-AUC is -2.76 (inactive) in [1], -2.59 in [1] (setting [3]) and -3.67 in test [1] (measured here: PEO4 Z-AUC).

In the case of `O=c1cccc2n1CC1CNC[C@H]2C1`, the Z-AUC was 1.36 (inactive) in [1], 1.98 in test [1] (setting [3]) and 1.69 in test [1] (measured here: PEO4 Z-AUC).

`COc1ccc(C(=O)c2c(C)n(CCN3CCOCC3)c3cc(I)ccc23)cc1`: the values for the Z-AUC in [1], in [1] (setting [3]) and in test [1] (measured here: PEO4 Z-AUC) were -0.298 (inactive), -0.515 and -0.461, respectively.

Turning to `NC1=NC(=O)N2CC12` (stereo not drawn), the Z-AUC in [1] is -1.19 (inactive); in test [1] (setting [3]), -0.747; in [1] (measured here: PEO4 Z-AUC) it was -0.506. Further, the z-score in test [2] (setting [4]) was found to be 0.952; in [2] (setting [5]), 1.24; in [2] (setting [6]), 1.15. The Potency in the test on 7G8 is 10 µM (active). The Potency result with ATS189, in the test on ATS95, in the test with CP191, in the test on CP192, in the test on CP215 and in the test with CP238 was “inactive” each time. Also, the result in the test on CP201 was inactive.

As to `O=C1C=CC[C@@H]2[C@H]3CCCN4CCC[C@@H](CN12)[C@@H]34`, the Z-AUC is 0.0265 (inactive) in [1], 1.52 in test [1] (setting [3]) and 0.946 in [1] (measured here: PEO4 Z-AUC).

Regarding `CN(C)NC(=O)CCC(=O)O`, the Z-AUC in [1] is 1.04 (inactive); in test [1] (setting [3]), 0.492; in test [1] (measured here: PEO4 Z-AUC), 0.93. For the same molecule, the z-score in [2] (setting [4]) was 0.632; in test [2] (setting [5]), 0.666; in [2] (setting [6]), -0.178.

Regarding `C[C@@H]1CC[C@H]2[C@@H](C)C(=O)O[C@@H]3O[C@@]4(C)CC[C@H]1[C@]32OO4`, the results for the z-score in test [2] (setting [4]), in test [2] (setting [5]) and in test [2] (setting [6]) were 0.72, 0.74 and 0.344, respectively.

As for `NC1CC1c1ccccc1` (stereo not drawn), the z-score in [2] (setting [4]) turned out to be 0.891; in test [2] (setting [5]), 0.509; in test [2] (setting [6]), 0.821.

On to `CC[C@@H](C(N)=O)N1CCCC1=O`, for which the Z-AUC was -0.418 (inactive) in test [1], -0.901 in test [1] (setting [3]) and -0.237 in test [1] (measured here: PEO4 Z-AUC). The values for the z-score in [2] (setting [4]), in test [2] (setting [5]) and in test [2] (setting [6]) were 1.12, 0.779 and 0.655, respectively.

For `COc1cc([C@@H]2c3cc4c(cc3[C@@H](O)C3COC(=O)C32)OCO4)cc(OC)c1O` (stereo partly drawn), the results for the Z-AUC in test [1], in [1] (setting [3]) and in [1] (measured here: PEO4 Z-AUC) were -0.729 (inactive), -0.507 and -1.03, respectively. Further, the Potency in test [2] (TFE3-RCC UOK109 viability) is 0.0418 µM (active). Also, the z-score in test [2] (setting [4]) was -1.65; in [2] (setting [5]) it was -1.93; in test [2] (setting [6]), -1.12.

As for `COc1ccc2c(c1)[C@]13CCCCC1C(C2)N(C)CC3` (stereo partly drawn), the results for the z-score in [2] (setting [4]), in test [2] (setting [5]) and in test [2] (setting [6]) were -0.129, 0.851 and 0.444, respectively.

As to `CCCC[N+]1(C)[C@H]2CC(OC(=O)[C@H](CO)c3ccccc3)C[C@H]1[C@H]1O[C@H]12` (stereo partly drawn), the figures for the Z-AUC in test [1], in test [1] (setting [3]) and in [1] (measured here: PEO4 Z-AUC) were 1.48 (inactive), 1.34 and 1.36, respectively. The z-score came to 0.529 in test [2] (setting [4]), 0.336 in test [2] (setting [5]) and 0.453 in test [2] (setting [6]).

Source of the values: PubChem BioAssay (NCATS).
